Here are results for 37 targets from the supplement of paper PMC12819154, “High-throughput peptide-centric local stability assay extends protein–ligand identification to membrane proteins, tissues and bacteria” (Nature Structural & Molecular Biology, 2025).

Sequence of UniProt P49674 (P49674 whole entry, looked up): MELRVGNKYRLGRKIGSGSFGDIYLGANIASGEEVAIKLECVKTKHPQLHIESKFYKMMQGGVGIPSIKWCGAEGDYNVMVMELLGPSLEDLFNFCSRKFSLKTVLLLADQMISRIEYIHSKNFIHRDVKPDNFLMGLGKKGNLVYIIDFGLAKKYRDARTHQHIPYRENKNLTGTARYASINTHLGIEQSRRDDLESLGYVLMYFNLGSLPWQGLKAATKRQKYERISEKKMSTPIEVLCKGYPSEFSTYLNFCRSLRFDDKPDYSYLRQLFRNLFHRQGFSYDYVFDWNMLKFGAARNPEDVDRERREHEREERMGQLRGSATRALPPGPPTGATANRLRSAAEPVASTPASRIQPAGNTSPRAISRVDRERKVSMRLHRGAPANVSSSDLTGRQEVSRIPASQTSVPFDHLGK
Sequence of UniProt O95067 (O95067 whole entry): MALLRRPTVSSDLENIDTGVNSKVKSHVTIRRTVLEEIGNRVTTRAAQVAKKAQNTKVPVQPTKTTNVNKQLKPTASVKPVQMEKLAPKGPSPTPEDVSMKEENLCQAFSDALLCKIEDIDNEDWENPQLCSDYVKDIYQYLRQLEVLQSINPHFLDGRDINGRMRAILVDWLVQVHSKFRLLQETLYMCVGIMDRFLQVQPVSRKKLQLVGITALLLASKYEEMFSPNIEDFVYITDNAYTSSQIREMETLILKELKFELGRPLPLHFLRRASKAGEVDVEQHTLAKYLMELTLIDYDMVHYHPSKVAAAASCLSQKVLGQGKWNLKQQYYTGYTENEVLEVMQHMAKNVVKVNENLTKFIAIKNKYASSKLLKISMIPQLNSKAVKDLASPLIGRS
Sequence of UniProt Q9UBS0 (Q9UBS0 whole entry): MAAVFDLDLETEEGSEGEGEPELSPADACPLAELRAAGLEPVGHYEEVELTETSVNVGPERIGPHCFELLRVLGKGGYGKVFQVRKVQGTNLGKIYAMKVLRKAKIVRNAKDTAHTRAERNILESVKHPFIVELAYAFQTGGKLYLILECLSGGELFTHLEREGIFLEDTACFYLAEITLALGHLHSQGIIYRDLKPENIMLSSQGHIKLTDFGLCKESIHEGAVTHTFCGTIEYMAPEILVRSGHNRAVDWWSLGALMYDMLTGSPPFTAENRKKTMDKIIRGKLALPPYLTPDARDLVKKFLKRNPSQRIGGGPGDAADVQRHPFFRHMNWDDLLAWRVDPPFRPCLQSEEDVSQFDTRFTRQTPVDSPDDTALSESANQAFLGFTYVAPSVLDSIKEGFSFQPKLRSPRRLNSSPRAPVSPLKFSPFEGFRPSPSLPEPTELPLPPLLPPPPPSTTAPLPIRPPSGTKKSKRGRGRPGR
Sequence of UniProt Q96S94 (Q96S94 whole entry): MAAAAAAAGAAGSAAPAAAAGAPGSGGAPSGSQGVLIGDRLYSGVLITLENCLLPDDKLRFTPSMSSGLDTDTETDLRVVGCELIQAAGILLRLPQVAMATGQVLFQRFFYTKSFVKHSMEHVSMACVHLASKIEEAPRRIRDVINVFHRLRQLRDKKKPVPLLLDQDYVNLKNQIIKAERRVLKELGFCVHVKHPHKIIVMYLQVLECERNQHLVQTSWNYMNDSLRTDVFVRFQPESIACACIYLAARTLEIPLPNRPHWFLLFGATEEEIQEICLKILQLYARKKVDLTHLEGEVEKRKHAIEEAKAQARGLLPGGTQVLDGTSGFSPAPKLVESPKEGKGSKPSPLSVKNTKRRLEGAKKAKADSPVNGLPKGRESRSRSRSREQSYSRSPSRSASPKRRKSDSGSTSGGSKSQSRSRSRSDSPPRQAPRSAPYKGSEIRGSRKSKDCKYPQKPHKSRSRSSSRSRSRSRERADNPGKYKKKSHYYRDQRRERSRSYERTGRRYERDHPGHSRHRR
Sequence of UniProt Q9H4L5 (Q9H4L5 whole entry): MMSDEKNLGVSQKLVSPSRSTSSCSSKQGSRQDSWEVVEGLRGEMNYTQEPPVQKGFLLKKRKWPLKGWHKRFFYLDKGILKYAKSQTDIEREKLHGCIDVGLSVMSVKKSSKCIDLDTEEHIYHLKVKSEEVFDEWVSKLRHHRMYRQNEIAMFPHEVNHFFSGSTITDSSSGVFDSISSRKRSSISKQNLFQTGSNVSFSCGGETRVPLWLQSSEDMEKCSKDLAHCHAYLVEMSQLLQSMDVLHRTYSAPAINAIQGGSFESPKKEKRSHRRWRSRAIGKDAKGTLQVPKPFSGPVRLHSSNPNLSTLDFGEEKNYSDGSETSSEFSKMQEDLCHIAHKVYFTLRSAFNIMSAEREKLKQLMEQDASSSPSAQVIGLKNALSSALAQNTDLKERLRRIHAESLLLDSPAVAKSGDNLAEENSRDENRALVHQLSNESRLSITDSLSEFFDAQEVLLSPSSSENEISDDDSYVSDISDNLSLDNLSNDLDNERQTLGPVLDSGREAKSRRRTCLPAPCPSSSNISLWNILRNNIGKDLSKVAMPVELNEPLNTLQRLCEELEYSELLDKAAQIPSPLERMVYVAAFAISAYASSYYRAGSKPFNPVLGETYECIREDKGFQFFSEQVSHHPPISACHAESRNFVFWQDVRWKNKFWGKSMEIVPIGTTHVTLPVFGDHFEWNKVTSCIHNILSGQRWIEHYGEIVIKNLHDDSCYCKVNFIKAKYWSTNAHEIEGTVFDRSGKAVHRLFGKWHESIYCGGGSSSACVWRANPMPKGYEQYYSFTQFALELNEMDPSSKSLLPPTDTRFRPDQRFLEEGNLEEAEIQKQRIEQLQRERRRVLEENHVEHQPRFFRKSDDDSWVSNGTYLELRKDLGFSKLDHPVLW
Sequence of UniProt P19623 (P19623 whole entry): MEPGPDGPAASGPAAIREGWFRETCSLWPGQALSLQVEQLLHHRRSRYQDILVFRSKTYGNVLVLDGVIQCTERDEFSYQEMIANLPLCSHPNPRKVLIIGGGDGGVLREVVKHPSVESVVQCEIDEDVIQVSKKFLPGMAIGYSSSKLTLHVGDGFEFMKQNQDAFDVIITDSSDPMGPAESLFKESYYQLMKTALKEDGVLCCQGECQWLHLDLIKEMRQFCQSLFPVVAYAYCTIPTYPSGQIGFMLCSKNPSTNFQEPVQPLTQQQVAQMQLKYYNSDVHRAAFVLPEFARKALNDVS
Sequence of UniProt P02100 (P02100 whole entry): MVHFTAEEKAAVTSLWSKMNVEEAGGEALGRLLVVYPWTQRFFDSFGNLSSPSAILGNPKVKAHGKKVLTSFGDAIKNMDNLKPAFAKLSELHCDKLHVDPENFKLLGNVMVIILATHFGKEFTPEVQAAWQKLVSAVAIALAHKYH
Sequence of UniProt Q12851 (Q12851 whole entry): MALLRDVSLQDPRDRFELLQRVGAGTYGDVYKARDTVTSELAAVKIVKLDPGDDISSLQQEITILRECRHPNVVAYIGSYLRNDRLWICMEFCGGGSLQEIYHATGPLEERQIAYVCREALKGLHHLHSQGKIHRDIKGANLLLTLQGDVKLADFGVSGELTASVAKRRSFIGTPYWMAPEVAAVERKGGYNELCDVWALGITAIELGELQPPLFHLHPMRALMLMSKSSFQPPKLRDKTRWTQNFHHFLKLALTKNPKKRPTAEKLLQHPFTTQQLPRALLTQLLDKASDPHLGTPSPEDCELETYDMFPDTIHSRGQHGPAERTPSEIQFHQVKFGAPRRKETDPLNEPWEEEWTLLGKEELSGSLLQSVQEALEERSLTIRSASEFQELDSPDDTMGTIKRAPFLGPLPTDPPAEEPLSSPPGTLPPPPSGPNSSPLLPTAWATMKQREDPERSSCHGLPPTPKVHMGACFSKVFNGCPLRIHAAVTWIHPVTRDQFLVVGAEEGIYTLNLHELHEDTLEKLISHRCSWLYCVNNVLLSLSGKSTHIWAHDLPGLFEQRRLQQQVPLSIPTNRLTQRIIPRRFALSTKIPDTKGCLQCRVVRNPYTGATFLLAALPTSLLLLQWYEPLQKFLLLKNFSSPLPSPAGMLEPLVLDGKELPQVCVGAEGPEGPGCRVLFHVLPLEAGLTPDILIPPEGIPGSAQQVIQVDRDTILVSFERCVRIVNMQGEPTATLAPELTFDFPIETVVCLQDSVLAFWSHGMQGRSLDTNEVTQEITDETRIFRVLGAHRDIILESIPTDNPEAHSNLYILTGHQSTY
Sequence of UniProt Q9NRH2 (Q9NRH2 whole entry): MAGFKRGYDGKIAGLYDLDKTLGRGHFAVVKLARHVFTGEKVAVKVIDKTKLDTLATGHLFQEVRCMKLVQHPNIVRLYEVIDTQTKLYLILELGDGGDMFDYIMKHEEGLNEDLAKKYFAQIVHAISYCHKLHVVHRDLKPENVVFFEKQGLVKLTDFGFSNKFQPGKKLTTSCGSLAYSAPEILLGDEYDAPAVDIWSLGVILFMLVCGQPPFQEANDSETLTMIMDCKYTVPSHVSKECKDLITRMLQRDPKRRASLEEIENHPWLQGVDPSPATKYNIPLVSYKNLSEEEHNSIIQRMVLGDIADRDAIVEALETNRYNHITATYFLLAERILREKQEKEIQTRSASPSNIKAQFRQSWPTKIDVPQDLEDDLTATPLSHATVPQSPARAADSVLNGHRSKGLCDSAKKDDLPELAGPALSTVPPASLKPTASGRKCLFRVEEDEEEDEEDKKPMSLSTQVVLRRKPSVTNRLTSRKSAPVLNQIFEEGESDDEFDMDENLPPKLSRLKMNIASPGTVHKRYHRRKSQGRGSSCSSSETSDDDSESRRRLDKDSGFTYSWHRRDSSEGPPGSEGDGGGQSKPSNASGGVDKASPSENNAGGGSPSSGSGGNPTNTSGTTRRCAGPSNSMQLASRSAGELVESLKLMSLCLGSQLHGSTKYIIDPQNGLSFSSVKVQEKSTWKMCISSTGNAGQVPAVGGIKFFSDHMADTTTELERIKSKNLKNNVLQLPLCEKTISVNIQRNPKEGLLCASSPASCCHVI
Sequence of UniProt Q99497 (Q99497 whole entry): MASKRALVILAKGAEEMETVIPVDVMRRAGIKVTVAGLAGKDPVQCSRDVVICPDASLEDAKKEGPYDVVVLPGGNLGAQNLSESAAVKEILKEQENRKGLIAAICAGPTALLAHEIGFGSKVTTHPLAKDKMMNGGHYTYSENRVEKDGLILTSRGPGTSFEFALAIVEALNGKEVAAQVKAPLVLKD

Compound in the assay: CN[C@@H]1C[C@H]2O[C@@](C)([C@@H]1OC)n1c3ccccc3c3c4c(c5c6ccccc6n2c5c31)C(=O)NC4 [staurosporine]
Briefly: log2 fold change of tryptic peptide abundance, ligand vs vehicle (limited proteolysis) (log2 ratio); higher = more trypsin-susceptible (destabilized). The settings on record: ligand concentration: 20 uM; sample: K562 cleared lysate; digestion: 4 min, 22 C (HT-PELSA RT4min, Orbitrap Astral).
On to “NSUN2 (peptide sequence: LAQEGIYTLYPFINSR, peptide start residue: 603) (UniProt Q08J23)”, for which the log2 fold change was -0.339. Regarding “PRKAR2B (peptide sequence: CVGNYDNR, peptide start residue: 211) (UniProt P31323)”, the log2 fold change is 0.866. Consider “SRM (peptide sequence: AAFVLPEFAR, peptide start residue: 286) (UniProt P19623)”, for which the log2 fold change was 0.362. To “RPL4 (peptide sequence: MFAPTKTWR, peptide start residue: 101) (UniProt P36578)” belongs 0.751; to “TRMT1 (peptide sequence: RNVQLNDVAHLVQPSQADAR, peptide start residue: 195) (UniProt Q9NXH9)”, 0.782; to “UniProt Q9BUB5 (peptide sequence: GLPTPQVLQR, peptide start residue: 382)”, 0.803. As for “OSBPL3 (peptide sequence: YWSTNAHEIEGTVFDR, peptide start residue: 727) (UniProt Q9H4L5)”, the figure is -1.33; as for “UniProt Q9UBS0 (peptide sequence: HPFIVELAYAFQTGGK, peptide start residue: 128)”, -0.89. As for “UniProt P51812 (peptide sequence: DILVEVNHPFIVK, peptide start residue: 120)”, the figure is -0.86.

Turning to “CLIC1 (peptide sequence: IGNCPFSQR, peptide start residue: 21) (UniProt O00299)”, the log2 fold change is 0.243. To “CPOX (peptide sequence: EAEILEVLR, peptide start residue: 439) (UniProt P36551)” belongs -1.06; to “UniProt Q9Y2K2 (peptide sequence: IGYYEIDR, peptide start residue: 63)”, -3.15. For the target “HBG2 (peptide sequence: MVTGVASALSSR, peptide start residue: 134) (UniProt P69892)”, the log2 fold change is 0.206.

On to “RPL18A (peptide sequence: ARAHSIQIMKVEEIAASK, peptide start residue: 119) (UniProt Q02543)”, for which the log2 fold change worked out at 0.524. As for “IARS (peptide sequence: AVPSWFVR, peptide start residue: 411) (UniProt P41252)”, the figure is 0.326; as for “UniProt Q02750 (peptide sequence: SYMSPER, peptide start residue: 228)”, 3.08; as for “UniProt P84022 (peptide sequence: TGQLDELEK, peptide start residue: 45)”, 0.887. As to “PRPF4B (peptide sequence: QHLCLVFEPLSMNLR, peptide start residue: 761) (UniProt Q13523)”, the log2 fold change was -0.779.

With “SNRK (peptide sequence: IAGLYDLDKTLGR, peptide start residue: 12) (UniProt Q9NRH2)”, the log2 fold change was -2.34.

With “WEE1 (peptide sequence: FLANEVLQENYTHLPK, peptide start residue: 482) (UniProt P30291)”, the log2 fold change was -1.01.

Consider “UniProt P62913 (peptide sequence: KLCLNICVGESGDR, peptide start residue: 19)”, for which the log2 fold change is -0.237. To “MAP4K2 (peptide sequence: ALLTQLLDK, peptide start residue: 280) (UniProt Q12851)” belongs -0.962; to “UniProt Q96G28 (peptide sequence: NIEMQLQAIR, peptide start residue: 117)”, 0.282; to “XRCC5 (peptide sequence: VDEEQMK, peptide start residue: 326) (UniProt P13010)”, -0.825. As for “CCNL2 (peptide sequence: HSMEHVSMACVHLASK, peptide start residue: 118) (UniProt Q96S94)”, the figure is -1.06; as for “CCNB2 (peptide sequence: VAAAASCLSQK, peptide start residue: 308) (UniProt O95067)”, -1.57; as for “UniProt Q9Y6E0 (peptide sequence: AANVLLSEHGEVK, peptide start residue: 159)”, -1.21.

On to “UniProt P49674 (peptide sequence: FDDKPDYSYLR, peptide start residue: 260)”, for which the log2 fold change is -0.398. As for “THRAP3 (peptide sequence: SYSPAHNR, peptide start residue: 53) (UniProt Q9Y2W1)”, the figure is 2.27; as for “DCUN1D4 (peptide sequence: YAFDFAR, peptide start residue: 144) (UniProt Q92564)”, 1.53. To “UniProt P19784 (peptide sequence: HLVSPEALDLLDKLLR, peptide start residue: 292)” belongs -2.25; to “RPL5 (peptide sequence: GAVDGGLSIPHSTK, peptide start residue: 165) (UniProt P46777)”, 0.307. As for “MAP3K4 (peptide sequence: DFLSHCLESDPK, peptide start residue: 1576) (UniProt Q9Y6R4)”, the figure is -1.49; as for “HBE1 (peptide sequence: MNVEEAGGEALGR, peptide start residue: 19) (UniProt P02100)”, 0.28. Take “UniProt P78527 (peptide sequence: GYGLFAGPCK, peptide start residue: 365)”: the log2 fold change was 0.189. To “PARK7 (peptide sequence: VTVAGLAGKDPVQCSR, peptide start residue: 33) (UniProt Q99497)” belongs 0.199.

In the case of “RPS6KA4 (peptide sequence: VLGTGAYGK, peptide start residue: 54) (UniProt O75676)”, the log2 fold change was -0.533.
